# Rows were chosen to be rich in hits. Some 3.4% of all compounds tested hit in one or more screens of this group.
# TEAD-YAP block – TEAD-YAP interaction inhibition, primary screen, TEAD-YAP interaction inhibitor project, luminescence, HEK-TIYL cells | TEAD-Gal4/YAP UAS-luciferase luminescence | inhibition, % at 9.12 µM | 640,000 tested, 1.4% active; in the data active = inhibition above about 32%
# FBW7 act – FBW7 E3 ligase activators, primary screen, biochemical, AlphaScreen, human | 650,000 tested, 0.13% active | AlphaScreen FBW7–phospho-cyclin E peptide binding, activator screen | AID 1259310, 2017 | F-box/WD repeat-containing protein 7 (Homo sapiens), Q969H0 | normalized activity (activation), % at 26.1 µM; in the data active = normalized activity above about 1.9%;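 also: purified mutant Fbw7 with reduced substrate affinity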
# GPR151 activ – activators of human GPR151, primary screen, cell-based, PathHunter beta-arrestin, luminescence. G-protein coupled receptor 151 (Homo sapiens), Q8TDV0. PathHunter beta-arrestin GPR151 cells. activation, % at 11.2 µM. 650,000 tested, 1% active. AID 1508602, 2020; in the data active = activation above about 4.9%
# MITF primary – MITF inhibitors, primary screen, biochemical, AlphaScreen, human; Microphthalmia-associated transcription factor (Homo sapiens), O75030; AlphaScreen MITF homodimerization, bead proximity signal; inhibition, % at 2.6 µM; 650,000 tested, 0.91% active; AID 1259374, 2018; in the data active = inhibition above about 50%
# GPR151 confirm – GPR151 activators, triplicate retest, confirmation, cell-based, PathHunter beta-arrestin, luminescence; shares compounds with GPR151 activ; GPR151 PathHunter beta-arrestin cells, 90 min; % of EA-reagent control over plate median; activation, % at 11.2 µM; 6,700 tested, under 10 active;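 active = mean percent activation across replicates above the confirmation screen cutoff of 4.91%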
# GPR119 ag – GPR119 activators in beta-arrestin cells, counter-screen for GPR151 activator project, cell-based, PathHunter beta-arrestin, luminescence, triplicate. AID 1508611, 2020. 6,700 tested, 0.3% active. 90 min; 0 = compound-well median, 100 = enzyme-acceptor control. shares compounds with GPR151 activ. activation, % at 11.2 µM;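 active = mean percent activation in the counterscreen above 29.09%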;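 also: counterscreen on off-target GPR119 to flag nonselective hits from the GPR151 activator screen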
# Target sequence (Q8TDV5 whole entry, looked up): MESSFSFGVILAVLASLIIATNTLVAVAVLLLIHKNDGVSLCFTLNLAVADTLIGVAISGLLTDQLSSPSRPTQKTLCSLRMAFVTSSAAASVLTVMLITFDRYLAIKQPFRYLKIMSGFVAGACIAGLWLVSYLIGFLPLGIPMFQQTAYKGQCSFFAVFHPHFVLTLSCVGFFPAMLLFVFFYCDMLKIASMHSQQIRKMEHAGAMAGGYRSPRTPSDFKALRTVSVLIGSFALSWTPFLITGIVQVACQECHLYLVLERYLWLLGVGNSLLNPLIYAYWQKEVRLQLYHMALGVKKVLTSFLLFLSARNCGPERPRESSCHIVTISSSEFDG
# A number is an active result; . = inactive; / = no result shown; ! = not active in a repeat.
SMILES,TEAD-YAP block,FBW7 act,GPR151 activ,MITF primary,GPR151 confirm,GPR119 ag
CN1CCN(c2ccc(NC(=O)c3ccc(-n4cnnn4)cc3)cc2)CC1,.,.,.,.,/,/
CN(C)/C=C1/C(=O)N(c2nc3ccccc3s2)N=C1c1ccccc1,.,.,.,.,/,/
O=C(O)c1ccc(NC(=O)c2ccc3c(c2)C(=O)N(c2ccc([N+](=O)[O-])cc2)C3=O)cc1,.,.,.,.,/,/
Cc1oc(C(=O)O)cc1CSCc1ccoc1C(=O)O,.,.,6.1,.,.,.
CCC(Sc1nnc(-c2ccccc2)n1N)C(=O)O (stereo unspecified),.,.,.,.,/,/
COC(=O)C1=CN(C)C=C(C(=O)OC)C1c1cccc(OCc2ccccc2)c1,.,.,.,.,/,/
CC1CCC(NC(=O)c2ccc(CNc3c(N4CCC(C)CC4)c(=O)c3=O)cc2)CC1 (stereo unspecified),.,.,.,.,/,/
CCOc1cc(/C=C2/C(=O)NN(c3cccc(C)c3)C2=O)cc([N+](=O)[O-])c1O,.,.,6.0,.,.,.
CN(C)C(NC(=O)Cc1ccccc1)C(Cl)(Cl)Cl (stereo unspecified),.,.,6.0,.,.,.
Cc1ccccc1Nc1nc(N)nc(COC(=O)c2ccc(N(C)C)cc2)n1,.,.,.,.,/,/
CC(C)NC(=O)C1CC(=O)N(c2ccc(Cl)cc2)C1 (stereo unspecified),.,.,5.8,.,.,.
C/C(CC(=O)Nc1ccccn1)=N\NC(=O)C(=O)NCCO,.,.,.,.,/,/
Cc1ccc(CN2CCN(C(=O)C3CCC3)CC2)cc1,.,.,5.0,.,.,.
CC(=O)N1CCc2cc(C(=O)CN3CC(C)CC(C)C3)ccc21 (stereo unspecified),.,.,6.2,.,.,.
CC(NC(=O)c1ccc2c(c1)OCO2)C1CCCO1 (stereo unspecified),.,.,5.5,.,.,.
NC[C@H]1O[C@H](O[C@H]2[C@H](O)[C@@H](O[C@H]3O[C@H](CO)[C@@H](O)[C@H](N)[C@H]3O)[C@H](N)C[C@@H]2N)[C@H](N)C[C@@H]1O,.,.,23.8!,.,.,.
O=C(Nc1nc(-c2ccccc2)cs1)c1ccc(Cl)s1,.,.,.,.,/,/
CCc1c(C)c2ccc(OCC(C)=O)c(I)c2oc1=O,.,.,.,.,/,/
CCCc1ccc(-c2ccc(C(=O)Nc3ccc(C)cc3)cc2)nc1,.,.,7.1,.,.,.
O=C(OCc1cccc([N+](=O)[O-])c1)c1cc(Cl)ccc1O,.,.,7.2,.,.,.
O=S(=O)(CCc1ccccc1)NCC1(c2cccs2)CCCC1,.,.,5.2,.,.,.
O=C(CSc1ccc(F)cc1)Nc1cc(Cl)ccc1O,.,.,6.4,.,.,.
N#Cc1cc([N+](=O)[O-])ccc1NC(=O)COC(=O)C1CC1,.,.,.,.,/,/
CCOc1cccc(/C=C2/SC(=S)N(CCC(=O)O)C2=O)c1,.,.,4.9,.,.,.
O=C(CN1Cc2ccccc2OC(c2ccccc2F)C1)N1CCCC1c1n[nH]c(=O)[nH]1 (stereo unspecified),.,.,7.5,.,.,.
SMILES,TEAD-YAP block,FBW7 act,GPR151 activ,MITF primary,GPR151 confirm,GPR119 ag
FC(F)(F)c1ccc(Cn2cnc3c(NC4CC4)nc(-c4ccc(N5CCOCC5)nc4)nc32)cc1,.,.,8.0,.,.,.
Cc1ccc(C(=O)ON2C(=O)c3ccccc3C2=O)cc1C,.,.,7.6,.,.,.
CNc1nnc(-c2cc3cccc(OC)c3oc2=O)s1,.,.,.,.,/,/
O=C(O)CCC/C=C\C[C@@H]1[C@@H](/C=C/[C@@H](O)C2Cc3ccccc3C2)[C@@H](F)C[C@@H]1O,/,/,5.0,.,.,.
COc1cc(/C=N/Nc2ccccc2[N+](=O)[O-])cc(Br)c1O,.,.,.,.,/,/
Cc1ccc(CN2CCC3(CC2)CC3C(=O)NCCn2ccnc2)s1 (stereo unspecified),.,.,.,.,/,/
O=C1CCCN1CCCNc1nc2ccccc2n2nnnc12,.,.,5.9,.,.,.

# Assay outcomes from PubChem BioAssay.
